# From paper PMC11062922 (Nature Chemical Biology, 2023)
# Like-named read-outs stand apart in the source and are kept apart here.
# Key:
# Settings in all cases: read-out: apparent Kd, n = 1
# ERCC2 = system: ERCC2
# MAP2K5 = system: MAP2K5
# MAP4K4 = system: MAP4K4
# MAPK9 = system: MAPK9
# PRKAG2 = system: PRKAG2
# PRKCA = system: PRKCA
# PRKX = system: PRKX
# RPS6KA3 = system: RPS6KA3
# [1] = compound concentrations:100 nM and 1000 nM (sheet 'Lestaurtinib' of Supplementary Table 1),run:Lestaurtinib_02381_R1,Plate:MR004
# [2] = compound concentrations:100 nM and 1000 nM (sheet 'Lestaurtinib' of Supplementary Table 1),run:Lestaurtinib_02381_R2,Plate:MR004
# [3] = compound concentrations:100 nM and 1000 nM (sheet 'Lestaurtinib' of Supplementary Table 1),run:Lestaurtinib_02473_R2,Plate:MR010
# [4] = compound concentrations:100 nM and 1000 nM (sheet 'Lestaurtinib' of Supplementary Table 1),run:Lestaurtinib_02566_R1,Plate:MR014
# [5] = compound concentrations:100 nM and 1000 nM (sheet 'Lestaurtinib' of Supplementary Table 1),run:Lestaurtinib_02724_R3,Plate:MR021
# [6] = compound concentrations:100 nM and 1000 nM (sheet 'Lestaurtinib' of Supplementary Table 1),run:Lestaurtinib_02438_R2,Plate:MR008
# [7] = compound concentrations:100 nM and 1000 nM (sheet 'Lestaurtinib' of Supplementary Table 1),run:Lestaurtinib_02443_R3,Plate:MR009
# [8] = compound concentrations:100 nM and 1000 nM (sheet 'Lestaurtinib' of Supplementary Table 1),run:Lestaurtinib_02724_R1,Plate:MR021
# [9] = compound concentrations:100 nM and 1000 nM (sheet 'Lestaurtinib' of Supplementary Table 1),run:Lestaurtinib_03172_R1,Plate:MR031
# [10] = compound concentrations:100 nM and 1000 nM (sheet 'Lestaurtinib' of Supplementary Table 1),run:Lestaurtinib_02487_R1,Plate:MR012
# [11] = compound concentrations:100 nM and 1000 nM (sheet 'Lestaurtinib' of Supplementary Table 1),run:Lestaurtinib_02748_R1,Plate:MR024
substance,measurement,setting,value
Lestaurtinib,potency estimated from few doses,"ERCC2; compound concentrations:100 nM and 1000 nM (sheet 'Lestaurtinib' of Supplementary Table 1),run:Lestaurtinib_02496_R3,Plate:MR013",1.59 µM
same,potency estimated from few doses,"ERCC2; compound concentrations:100 nM and 1000 nM (sheet 'Lestaurtinib' of Supplementary Table 1),run:Lestaurtinib_02572_R2,Plate:MR015",0.261 µM
same,potency estimated from few doses,"MAP2K5; compound concentrations:100 nM and 1000 nM (sheet 'Lestaurtinib' of Supplementary Table 1),run:Lestaurtinib_02364_R1,Plate:MR002",2.24 µM
same,potency estimated from few doses,MAP2K5; [1],1.34 µM
same,potency estimated from few doses,MAP2K5; [2],2.42 µM
same,potency estimated from few doses,"MAP2K5; compound concentrations:100 nM and 1000 nM (sheet 'Lestaurtinib' of Supplementary Table 1),run:Lestaurtinib_02437_R1,Plate:MR007",2.43 µM
same,potency estimated from few doses,MAP2K5; [3],2.44 µM
same,potency estimated from few doses,"MAP2K5; compound concentrations:100 nM and 1000 nM (sheet 'Lestaurtinib' of Supplementary Table 1),run:Lestaurtinib_02482_R3,Plate:MR011",2.35 µM
same,potency estimated from few doses,MAP2K5; [4],1.96 µM
same,potency estimated from few doses,MAP2K5; [5],1.79 µM
same,potency estimated from few doses,"MAP2K5; compound concentrations:100 nM and 1000 nM (sheet 'Lestaurtinib' of Supplementary Table 1),run:Lestaurtinib_02748_R3,Plate:MR024",1.82 µM
same,potency estimated from few doses,"MAP2K5; compound concentrations:100 nM and 1000 nM (sheet 'Lestaurtinib' of Supplementary Table 1),run:Lestaurtinib_02766_R1,Plate:MR027",2.21 µM
same,potency estimated from few doses,MAP4K4; [2],2.24 µM
same,potency estimated from few doses,MAP4K4; [6],1.43 µM
same,potency estimated from few doses,"MAP4K4; compound concentrations:100 nM and 1000 nM (sheet 'Lestaurtinib' of Supplementary Table 1),run:Lestaurtinib_02443_R2,Plate:MR009",1.7 µM
same,potency estimated from few doses,MAP4K4; [3],1.82 µM
same,potency estimated from few doses,"MAP4K4; compound concentrations:100 nM and 1000 nM (sheet 'Lestaurtinib' of Supplementary Table 1),run:Lestaurtinib_02482_R2,Plate:MR011",1.42 µM
same,potency estimated from few doses,MAPK9; [7],1.3 µM
same,potency estimated from few doses,MAPK9; [4],1.99 µM
same,potency estimated from few doses,"MAPK9; compound concentrations:100 nM and 1000 nM (sheet 'Lestaurtinib' of Supplementary Table 1),run:Lestaurtinib_02572_R1,Plate:MR015",1.72 µM
same,potency estimated from few doses,"MAPK9; compound concentrations:100 nM and 1000 nM (sheet 'Lestaurtinib' of Supplementary Table 1),run:Lestaurtinib_02584_R3,Plate:MR017",2.26 µM
same,potency estimated from few doses,"MAPK9; compound concentrations:100 nM and 1000 nM (sheet 'Lestaurtinib' of Supplementary Table 1),run:Lestaurtinib_02624_R1,Plate:MR020",1.41 µM
same,potency estimated from few doses,MAPK9; [8],2.24 µM
same,potency estimated from few doses,"MAPK9; compound concentrations:100 nM and 1000 nM (sheet 'Lestaurtinib' of Supplementary Table 1),run:Lestaurtinib_02752_R3,Plate:MR025",2.18 µM
same,potency estimated from few doses,"MAPK9; compound concentrations:100 nM and 1000 nM (sheet 'Lestaurtinib' of Supplementary Table 1),run:Lestaurtinib_02896_R1,Plate:MR030",2.12 µM
same,potency estimated from few doses,MAPK9; [9],1.9 µM
same,potency estimated from few doses,"MAPK9; compound concentrations:100 nM and 1000 nM (sheet 'Lestaurtinib' of Supplementary Table 1),run:Lestaurtinib_03260_R1,Plate:MR033",1.69 µM
same,potency estimated from few doses,"PRKAG2; compound concentrations:100 nM and 1000 nM (sheet 'Lestaurtinib' of Supplementary Table 1),run:Lestaurtinib_02367_R2,Plate:MR003",1.35 µM
same,potency estimated from few doses,"PRKAG2; compound concentrations:100 nM and 1000 nM (sheet 'Lestaurtinib' of Supplementary Table 1),run:Lestaurtinib_02367_R3,Plate:MR003",1.36 µM
same,potency estimated from few doses,"PRKAG2; compound concentrations:100 nM and 1000 nM (sheet 'Lestaurtinib' of Supplementary Table 1),run:Lestaurtinib_02407_R1,Plate:MR005",0.888 µM
same,potency estimated from few doses,"PRKAG2; compound concentrations:100 nM and 1000 nM (sheet 'Lestaurtinib' of Supplementary Table 1),run:Lestaurtinib_02407_R3,Plate:MR005",1.34 µM
same,potency estimated from few doses,"PRKAG2; compound concentrations:100 nM and 1000 nM (sheet 'Lestaurtinib' of Supplementary Table 1),run:Lestaurtinib_02422_R1,Plate:MR006",0.629 µM
same,potency estimated from few doses,PRKAG2; [6],1.21 µM
same,potency estimated from few doses,"PRKAG2; compound concentrations:100 nM and 1000 nM (sheet 'Lestaurtinib' of Supplementary Table 1),run:Lestaurtinib_02473_R3,Plate:MR010",1.24 µM
same,potency estimated from few doses,PRKAG2; [10],0.352 µM
same,potency estimated from few doses,"PRKAG2; compound concentrations:100 nM and 1000 nM (sheet 'Lestaurtinib' of Supplementary Table 1),run:Lestaurtinib_02566_R3,Plate:MR014",0.888 µM
same,potency estimated from few doses,PRKAG2; [11],1.24 µM
same,potency estimated from few doses,PRKAG2; [9],1.37 µM
same,potency estimated from few doses,PRKCA; [1],2.07 µM
same,potency estimated from few doses,"PRKCA; compound concentrations:100 nM and 1000 nM (sheet 'Lestaurtinib' of Supplementary Table 1),run:Lestaurtinib_02381_R3,Plate:MR004",2.4 µM
same,potency estimated from few doses,"PRKCA; compound concentrations:100 nM and 1000 nM (sheet 'Lestaurtinib' of Supplementary Table 1),run:Lestaurtinib_02443_R1,Plate:MR009",1.99 µM
same,potency estimated from few doses,PRKCA; [7],2.45 µM
same,potency estimated from few doses,PRKCA; [10],1.72 µM
same,potency estimated from few doses,PRKCA; [5],1.76 µM
same,potency estimated from few doses,PRKCA; [11],2.32 µM
same,potency estimated from few doses,PRKX; [2],1.49 µM
same,potency estimated from few doses,"PRKX; compound concentrations:100 nM and 1000 nM (sheet 'Lestaurtinib' of Supplementary Table 1),run:Lestaurtinib_02487_R2,Plate:MR012",2.11 µM
same,potency estimated from few doses,"PRKX; compound concentrations:100 nM and 1000 nM (sheet 'Lestaurtinib' of Supplementary Table 1),run:Lestaurtinib_02487_R3,Plate:MR012",1.35 µM
same,potency estimated from few doses,"PRKX; compound concentrations:100 nM and 1000 nM (sheet 'Lestaurtinib' of Supplementary Table 1),run:Lestaurtinib_02768_R1,Plate:MR028",2.23 µM
same,potency estimated from few doses,"PRKX; compound concentrations:100 nM and 1000 nM (sheet 'Lestaurtinib' of Supplementary Table 1),run:Lestaurtinib_02802_R3,Plate:MR029",1.97 µM
same,potency estimated from few doses,"RPS6KA3; compound concentrations:100 nM and 1000 nM (sheet 'Lestaurtinib' of Supplementary Table 1),run:Lestaurtinib_02339_R3,Plate:MR001",1.51 µM
same,potency estimated from few doses,"RPS6KA3; compound concentrations:100 nM and 1000 nM (sheet 'Lestaurtinib' of Supplementary Table 1),run:Lestaurtinib_02438_R1,Plate:MR008",1.84 µM
same,potency estimated from few doses,RPS6KA3; [7],1.65 µM
same,potency estimated from few doses,RPS6KA3; [10],1.15 µM
same,potency estimated from few doses,"RPS6KA3; compound concentrations:100 nM and 1000 nM (sheet 'Lestaurtinib' of Supplementary Table 1),run:Lestaurtinib_02577_R1,Plate:MR016",1.76 µM
same,potency estimated from few doses,RPS6KA3; [8],1.53 µM
